Most compounds without a hit are left out; they make up all but 4.5% or so of the library.
hgDAF-12 ag: H. glycines DAF-12 receptor agonists, primary screen, cell-based, luminescence, HEK293, GAL4 fusion, UAS-luciferase | Nuclear hormone receptor DAF-12 (Heterodera glycines), GAL4 fusion | HEK293 GAL4-hgDAF12 UAS-luciferase reporter, agonist luminescence; normalized to butyrate control | activation, % at 6.8 µM | hit rate 1.8% among 370,000;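 active = activation above a cutoff set at the mean of all screened compounds plus 3 SD, cut at about 10% in these data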;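 note: 0% = DMSO wells and 100% = sodium butyrate wells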
DAX1 inh-1: DAX1 (NR0B1) inhibitors, primary screen, cell-based, HEK293, Gal4-DAX1, luciferase luminescence; Nuclear receptor subfamily 0 group B member 1 (Homo sapiens), P51843; HEK293 Gal4-DAX1 luciferase reporter; inhibition, % at 6.75 µM; hit rate 0.99% among 340,000;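 active = inhibition above the mean over all tested compounds plus 3 SD, cut at about 4.2% in these data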;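 note: 0% = DAX1-transfected cells with DMSO and 100% = empty-vector control cells with DMSO; inhibition shows as a rise in luminescence from relieved DAX1 repression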
Target sequence (P51843 207-470 limits assumed): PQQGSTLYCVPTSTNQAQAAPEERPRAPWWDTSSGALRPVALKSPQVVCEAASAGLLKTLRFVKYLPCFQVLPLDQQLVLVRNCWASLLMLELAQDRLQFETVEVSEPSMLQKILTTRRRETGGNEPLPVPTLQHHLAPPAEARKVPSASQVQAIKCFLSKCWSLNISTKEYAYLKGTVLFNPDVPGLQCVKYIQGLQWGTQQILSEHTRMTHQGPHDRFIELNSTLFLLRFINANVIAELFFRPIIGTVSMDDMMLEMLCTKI
DAX1 inh-2: DAX1 (NR0B1) inhibitors on StAR promoter, primary screen, cell-based, luminescence, SF-1 (NR5A1), full-length DAX-1; hit rate 1.1% among 370,000; HEK293T StAR-luciferase reporter, SF-1/DAX-1 repression relief; AID 652010, 2013; inhibition, % at 6.8 µM;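 active = inhibition above the mean over all tested compounds plus 3 SD, cut at about 3.6% in these data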;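 note: 0% = DAX-1 cells with DMSO and 100% = cells lacking DAX-1 with DMSO; higher inhibition means more luminescence from relief of DAX-1 repression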
hcDAF12 agonist: H. contortus DAF-12 nuclear receptor activators, primary screen, cell-based, luminescence, HEK293, lit1-tk-luc reporter; HEK293 hcDAF-12 lit1-tk-luc reporter; 0% DMSO, 100% Δ7-dafachronic acid; activation, % at 6.8 µM; hit rate 1.4% among 370,000;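 active = activation above the mean of all tested compounds plus 3 SD, cut at about 5.5% in these data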;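 note: 100% = response to 3 µM Δ7-dafachronic acid high control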
ssDAF-12 act: S. stercoralis DAF-12 nuclear receptor activators, primary screen, cell-based, luminescence, HEK293, GRIP1 co-expression, lit1-tk-luc; hit rate 1% among 370,000; AID 652126, 2013; Nuclear hormone receptor DAF-12 (Strongyloides stercoralis); activation, % at 6.8 µM; HEK293 ssDAF-12/GRIP1 lit1-tk-luc reporter; % of 3 µM dafachronic acid response;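 active = activation above the mean over all tested compounds plus 3 SD, cut at about 0.9% in these data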;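 note: 0% = DMSO-only wells and 100% = 3 µM delta7-dafachronic acid wells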
FXN GAA850 act: FXN promoter activators, primary screen, cell-based, luciferase luminescence, HEK293 lucGAA850. HEK293 lucGAA850 FXN promoter luciferase reporter, 24 h; percent of 10 µM SAHA response. activation, % at 6 µM. hit rate 0.56% among 360,000. AID 540364, 2011;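 active = activation above the average of all compounds screened plus 3 SD, cutoff fixed separately per campaign, cut at about 7.5% in these data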;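 note: 0% = DMSO wells and 100% = 10 µM SAHA wells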
LXRb hcDAF ctr: LXR agonists, Gal4 luciferase reporter, confirmation, counter-screen for hcDAF-12 agonist project, cell-based, luminescence, HEK293, H. contortus campaign. shares compounds with hcDAF12 agonist. HEK293 Gal4-LXR tk-luc reporter, 24 h; normalized: DMSO 0%, positive control 100%. activation, % at 6.8 µM. 3,400 tested, under 10 active;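 active = mean percent activation of the reporter above a cutoff set as the average over tested compounds plus their standard deviation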
hcDAF12 ag: H. contortus DAF-12 receptor agonists, confirmation, cell-based, luminescence, HEK293, lit1-tk-luc, triplicate; hit rate 61% among 3,400; shares compounds with hcDAF12 agonist; HEK293 hcDAF-12 lit1-tk-luc reporter; % of Δ7-dafachronic acid response; activation, % at 6.8 µM;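 active = mean activation across triplicate tests above the threshold derived from the earlier primary screen, cut at about 5.5% in these data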;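 note: 0% = DMSO only wells and 100% = 3 µM Δ7-dafachronic acid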
hgDAF12 conf: H. glycines DAF-12 receptor agonists, confirmation, cell-based, luminescence, HEK293, GAL4-LBD fusion; shares compounds with hgDAF-12 ag; HEK293 GAL4-hgDAF12 luciferase reporter, agonist mode; percent of butyrate response; activation, % at 6.8 µM; hit rate 80% among 3,300; AID 743050, 2013;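 active = mean activation over triplicate wells above the hit cutoff derived from the earlier primary screen, cut at about 11% in these data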;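 note: 0% = DMSO low control and 100% = 2 mM sodium butyrate high control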
LXRb DAF12 ctr: LXR agonists, Gal4 luciferase reporter, confirmation, counter-screen for hgDAF-12 agonist project, cell-based, luminescence, HEK293, H. glycines campaign; shares compounds with hgDAF-12 ag; 24 h; activation, % at 6.8 µM; 3,300 tested, under 10 active; AID 743051, 2013;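 active = mean activation of the triplicate above a set limit carried over from the primary screen, none filed active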
* hit, by the source's call; . = no result given.

SMILES | hgDAF-12 ag | DAX1 inh-1 | DAX1 inh-2 | hcDAF12 agonist | ssDAF-12 act | FXN GAA850 act | LXRb hcDAF ctr | hcDAF12 ag | hgDAF12 conf | LXRb DAF12 ctr
COc1cc(-c2nc3ccccc3s2)ccc1O | 14* | 3 | 2 | 8.6* | 0 | 4 | 1 | 7.3* | 14* | 1
O=C(NN/C(=N/S(=O)(=O)c1ccc(Cl)cc1)c1ccccc1)c1cccc(Cl)c1 | 16* | 1 | 2 | 8.8* | 1.2* | 3 | 1 | 7.6* | 18* | 1
COc1cccc(N/C=C/C(=O)c2ccc(C)cc2)c1 | 14* | 3 | 3 | 8.1* | 1.4* | 3 | 2 | 11* | 24* | 1
COC(=O)[C@]12C[C@H](CC(=O)N3CCCCC3)C(=O)N(Cc3cccc4ccccc34)C1=C[C@H](C1CCCC1)O[C@@H]2C | -6 | . | -1 | -4 | -2 | . | . | . | . | .
CCCCCCCCN1C(=O)[C@@H](CC(=O)NCc2ccc(OC)c(OC)c2)C[C@@]2(C(=O)OC)C1=C[C@H](COCc1ccccc1)O[C@@H]2C | 3 | . | 0 | 0 | -2 | . | . | . | . | .
Oc1[nH]c2ccccc2c1N=Nc1ccccc1F | 16* | 3 | 2 | 12* | 1 | 7 | 1 | 14* | 21* | 1
COc1ccc2nc(SCC(C)=O)c(C#N)cc2c1 | 19* | 5.9* | 3.9* | 12* | 2.5* | 5 | 2 | 11* | 25* | 1
CCC(=O)Nc1cccc2ccccc12 | 0 | 2 | 0 | -1 | -2 | 0 | . | . | . | .
CCOC(=O)c1c(C)oc2c1c(C(c1cccnc1)N1CCOCC1)c(O)c1ccccc12 (configuration not stated) | 13* | 4.9* | 3 | 10* | 2.6* | -1 | 1 | 5.7* | 8 | 0
COC(=O)C[C@@H]1CC[C@H]2[C@H](COc3ccc(NC(=O)Nc4cccc(C#N)c4)cc3C(=O)N2C)O1 | 1 | . | -1 | 0 | -1 | . | . | . | . | .
O=C(Nc1nccs1)c1ccc2ccccc2n1 | 18* | 1 | 2 | 18* | 3.6* | 3 | 2 | 16* | 23* | 1
CS(=O)c1ccccc1-c1nc(-c2ccc(Cl)cc2)no1 (configuration not stated) | 4 | 0 | 0 | -1 | 0 | 5 | . | . | . | .
N#C/C(=C\c1ccc(N2CCCCC2)o1)C(N)=O | 3 | -1 | 0 | 1 | -1 | 1 | . | . | . | .
Brc1ccc(-c2noc(-c3ccccn3)n2)o1 | 20* | 2 | 2 | 10* | 1.4* | 2 | 1 | 7.8* | 21* | 1
COc1ccc(NC(=O)c2cc3ccccc3cc2OC)cc1 | 15* | 4 | 2 | 12* | 3.2* | 6 | 1 | 12* | 17* | 1
CCC(C)n1c(/C=C/c2ccccc2)nc2ccccc21 (configuration not stated) | 3 | -1 | 0 | 2 | -1 | 2 | . | . | . | .
COc1ccc2c(c1)CC/C(=C\Nc1ccc3c(c1)OCO3)C2=O | -2 | 0 | -1 | 2 | -1 | 4 | . | . | . | .

Screening data from PubChem.
